Data as given in PubChem BioAssay (NCI).
The panel holds about 83,000 compounds, 20% with a hit somewhere; the sample as a whole holds those more often.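 Each cell line was grown in a 96-well plate and treated with one concentration of compound for 48 hours. Values below 10 were considered active.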 Values without a mark were called inactive. Activity calls are given as the source filed them.

tested on: UACC-62 melanoma; experiment: NCI-60 one-dose screen, 48 h (100 = growth as untreated, 0 = no growth, -100 = all killed); details: 10 µM
Description: Growth inhibition of the UACC-62 human tumor cell line is measured as a screen for anti-cancer activity. Cells are grown in 96 well plates and exposed to the test compound for 48 hours. Compounds are tested at a single concentration, which is 10^-5 M for most compounds. The reported endpoint is percent growth (GI% or GIPRCNT), where numbers from 0 - 100% represent growth inhibition, and numbers from -100% - 0 represent cell death. For example, a value of 40 represents 60% growth inhibition. A value of 0 means no net growth occurred over the course of the experiment. A value of -40 indicates 40% of cells at the beginning of the experiment died by the end of the experiment. A value of -100 means all cells are dead at the end of the experiment.
NCI-60 Human Tumor Cell Lines Screen was performed using the standard one-dose NCI protocol, which is described in more detail at https://dtp.cancer.gov/discovery_development/nci-60/default.htm.
Compounds with GIPRCNT values below 10 were considered active. Activity score was based on GIPRCNT using the following formula: […]
Score is 0 for GIPRCNT values of 100 or above, 50 for GIPRCNT values of 0, and 100 for GIPRCNT values of -100.

SMILES	growth
COc1cccc(-c2nc3sccn3c2-c2cccc(S(C)(=O)=O)c2)c1	99.4%
O=c1[nH]c(=O)n(C2C[C@H](O)[C@@H](CO)O2)cc1C(F)(F)F (stereo not given in full)	108%
COc1cc(NC(=O)Nc2cnc(Nc3ccc(N4CCOCC4)cc3)nc2Oc2cccc(OC)c2)cc(OC)c1	22.8%
O=C(CSc1nnc(-c2cccnc2SCc2ccccc2)o1)Nc1nc(Cl)cc(Cl)n1	101%
COc1ccc2nc(-c3ccc(Cl)cc3)cc(-c3nnc(SC/C(=N\O)c4ccccc4)n3-c3ccccc3)c2c1	89.4%
COC(=O)c1c[nH]c2cc(OC(C)C)c(OC(C)C)cc2c1=O	106%
OCC1OC(n2ccc3c(NO)ncnc32)C(O)C1O (stereo not given)	-88.8% (active)
O=c1cn[nH]c2ccc(Br)cc12	112%
Cc1cc(C(C#N)c2ccc(Cl)cc2)c(Cl)cc1NC(=O)c1cc(I)cc(I)c1O (stereo not given)	11.5%
O=C(Nc1ccccc1)Nc1ncnc2c1ncn2-c1ccccc1	91.8%
OCC1OC2C(NC(=S)N2c2ccccc2)C(O)C1O (stereo not given)	98.7%
Cc1cn(-c2cc(F)cc(NC(=O)c3ccc(C)c(Nc4nccc(-c5cccnc5)n4)c3)c2)cn1	40.9%
COc1ccccc1N1CCCSC1=Nc1ccccc1	99.9%
CNC(=O)c1cc(Oc2ccc3c(c2)sc2nc(-c4ccc(N)cc4)cn23)ccn1	41.9%
Nc1cc(-c2ccc(Cl)cc2)nn1-c1nc2ccccc2nc1Cc1ccccc1	87.8%
Cc1cc(NC(=O)c2ccc(C)c(Nc3nccc(-c4cccnc4)n3)c2)cc(-n2cnc(C)c2)c1	44.6%
COc1cc2cc(Oc3ccc(NC(=O)Nc4ccc(Cl)c(Cl)c4)cc3)c(C)nc2cc1OC	20.4%
COc1cc(-c2nn(-c3cccc(NC(=O)CCN4CCN(c5ccccc5)CC4)c3)cc2-c2ccncc2)ccc1Cl	26.6%
C=CCN(CC=C)C(=O)[C@H](CC)[C@@H]1CC[C@@H](C)[C@@H]([C@H](C)[C@@H](O)[C@@H](C)C(=O)[C@H](CC)C2O[C@]3(C=C[C@@H](O)[C@]4(CC[C@@](C)([C@H]5CC[C@](O)(CC)[C@H](C)O5)O4)O3)[C@H](C)C[C@@H]2C)O1 (stereo not given in full)	14.3%
C=CCNCCN1C(=O)c2ccc3c4c(ccc(c24)C1=O)C(=O)N(CCNCC=C)C3=O	-74.9% (active)

SMILES	growth
COC(=O)CC[C@@H](C)[C@H]1CC[C@H]2[C@@H]3CC[C@@H]4C[C@H](O)CC[C@]4(C)[C@H]3C[C@H](O)[C@]12C	87.2%
COc1ccc(/C=C2/SC(=S)NC2=O)c(OC)c1OC	68.6%
COc1ccc2c(c1)C(=O)/C(=C/c1ccc([N+](=O)[O-])o1)O2	-89% (active)
CCc1c2c(nc3ccc(OC(=O)N4CCC(N5CCCCC5)CC4)cc13)-c1cc3c(c(=O)n1C2)COC(=O)[C@]3(O)CC	17.9%
Nc1nccc(OCCO)n1	106%
COc1ccc(-c2nn(-c3cccc(Cl)c3)cc2-c2cc(-c3ccccc3)nc(N)n2)cc1	74.3%
Clc1nc2ccc(Br)cc2cc1-c1nc2ccccc2[nH]1	90.9%
CN1C(=O)C2(Nc3cc(Cl)ccc3S2)c2cc(Cl)ccc21 (stereo not given)	69.9%
Brc1ccc2c(c1)-c1ccccc1C1=NCCN12	-13.4% (active)
CCN(CC)CCCOc1cccc2c1C(=O)c1cccc(OCCCN(CC)CC)c1C2=O	53%
CCOc1ccccc1/C=N\N=C\c1ccccc1O	93%
CCCN1CN2C(=O)N3CN(CCC)CN4C(=S)N(C1)C2C34 (stereo not given)	98%
CCNCC(=O)Nc1ccc(C(=O)OCC)cc1	99.2%
COc1cc(Cc2cc(-c3ccccc3)n[nH]c2=O)cc(OC)c1OC	43.3%
Cc1cccc(N=Cc2ccccc2O)c1C	95.2%
S=C1N(c2ccccc2)CN(C2CCCCC2)CN1c1ccccc1	97.7%
O=C(Nc1ccc(NS(=O)(=O)c2ccc(F)cc2)cc1)C12CC3CC(CC(C3)C1)C2	92.4%
C/C(=C/CCC(C)[C@@H]1CC[C@]2(C)C3=C(CC[C@@]12C)[C@@]1(C)CCC(=O)C(C)(C)[C@@H]1CC3)C(=O)O (stereo not given in full)	-92.4% (active)
CCn1c(SCc2ccc(C)cc2)nnc1-c1nn(-c2ccc(Cl)cc2Cl)c(-c2ccc(Cl)cc2)c1C	21.2%
COc1ccc(-c2nn(-c3cccc(Cl)c3)cc2-c2cc(-c3ccccc3)[nH]c(=O)c2C#N)cc1	35%
